Screens (PubChem BioAssay)
Hits are enriched below; roughly 1.5% of the tested compounds scored in any of these assays.
Beta2AR agonist – activates human beta-2 adrenergic receptor causing internalization; 340,000 tested, 0.43% active; response, % (no concentration beside the values); P07550; Am2.2-beta2AR cells, FAP receptor internalization, flow cytometry;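 active = response above a set limit, near 3 SD of response in nonfluorescent compounds, cut at about 42% in these data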
NTR1 ag – NTR1 (human) agonism; P30989; NTR1-U2OS beta-arrestin-GFP spot imaging, agonist mode; activation, % at 20 µM; 330,000 tested, 0.17% active; AID 493036;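 active = activation at or above 40% of the spot to cytoplasm intensity ratio, with at least 20 cells analyzed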
TLR9-MyD88 block – TLR9-MyD88 interaction inhibition; Q9NR96+Q99836; AID 504734; CHO BLA complementation TLR9-MyD88, CCF4 FRET ratio; inhibition, % at 4.98 µM; 340,000 tested, 0.21% active;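 active = inhibition above the mean over all tested compounds plus 3 SD, cut at about 21% in these data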
ABHD5-PLIN5 inh – blocks binding of human ABHD5 to perilipin-5. Q00G26+Q8WTS1. 360,000 tested, 0.78% active. AID 602281. Split G. princeps luciferase complementation, luminescence, 4 h. inhibition, % at 4 µM;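 active = inhibition above the mean inhibition across every tested compound plus 3 SD, cut at about 22% in these data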
NOD2 RIPK2 PPI – NOD2-RIPK2 protein interaction inhibition | O43353 | CHO BLA complementation NOD2-RIPK2, CCF4 ratio | inhibition, % at 4.98 µM | 360,000 tested, 0.38% active | AID 624267; in the data active = inhibition above about 21%
TLR4-MyD88 BLA – inhibitors of human TLR4-MyD88 binding. 200,000 tested, 0.18% active. HeLa CL3-4 TLR4/MyD88 BLA complementation, FRET ratio. O00206+Q99836. inhibition, % at 8.4 µM; in the data active = inhibition above about 25%
ABHD5-PLIN5 conf – ABHD5-PLIN5 interaction inhibition, confirmed; shares compounds with ABHD5-PLIN5 inh; biochemical ABHD5-PLIN5 interaction, luminescence; inhibition, % at 4 µM; 2,200 tested, 67% active; AID 651612; in the data active = inhibition above about 23%
HNF4 counter – active in HNF4 split-luciferase counter-screen for ABHD5-PLIN5 inhibitors; shares compounds with ABHD5-PLIN5 inh; HNF4 dimerization, luminescence, biochemical; inhibition, % at 4 µM; 2,200 tested, 77% active; AID 651674;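 active = mean inhibition across replicate wells exceeding the computed hit threshold, cut at about 13% in these data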;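 note: light from luciferase halves that rejoin when HNF4 fusion proteins dimerize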
NOD2-RIPK2 conf – confirmation of human NOD2-RIPK2 interaction inhibitors. shares compounds with NOD2 RIPK2 PPI. CHO cells, NOD2-RIPK2 BLA complementation, CCF4 FRET. inhibition, % at 4.98 µM. 1,200 tested, 70% active. AID 624370;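 active = mean inhibition across replicates above a set limit taken from the earlier primary screen, cut at about 21% in these data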
NOD2 BLA counter – counter-screen for NOD2-RIPK2 interaction inhibitors: BLA reporter; CHO BLA reporter, CCF4 FRET ratio, counterscreen; 1,200 tested, 57% active; inhibition, % at 4.98 µM; AID 624371; shares compounds with NOD2 RIPK2 PPI;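 active = mean inhibition above the low-control mean inhibition plus three low-control SD, cut at about 11% in these data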
Hits are given with their value; 0 = inactive; - = no result shown.

SMILES	Beta2AR agonist	NTR1 ag	TLR9-MyD88 block	ABHD5-PLIN5 inh	NOD2 RIPK2 PPI	TLR4-MyD88 BLA	ABHD5-PLIN5 conf	HNF4 counter	NOD2-RIPK2 conf	NOD2 BLA counter
CCNC(=O)C1(C)CCN(Cc2ccc(C#N)cc2)C1 (centres undefined)	-	-	-	0	0	-	-	-	-	-
CCOC(=O)CSc1nnc(CNc2cccc(Cl)c2)n1-c1ccccc1	0	0	0	0	0	0	-	-	-	-
CCCC(=O)NC(=S)Nc1ccccc1N1CCOCC1	0	0	0	0	0	0	-	-	-	-
CC(=O)Oc1ccccc1C(=O)C=Cc1cccc([N+](=O)[O-])c1	65	-	0	99	60	-	104	109	71	0
O=P(CCCCCCCCCP(=O)(c1ccccc1)c1ccccc1)(c1ccccc1)c1ccccc1	0	0	0	23	22	0	0	0	0	0
CCCCCCCC[n+]1cccc(C(=O)N(CC)CC)c1	0	0	0	0	0	0	-	-	-	-
O=C1Nc2ccccc2/C1=C\C(=O)c1ccccc1	0	0	0	50	30	-	82	96	29	0
COc1ccccc1NC(=O)COC(=O)Cn1c(C)csc1=O	-	-	0	0	0	-	-	-	-	-
CCOC(=O)N1CCN(C(=O)C2CCN(C(=O)c3ccccc3C)CC2)CC1	49	-	0	26	22	-	38	91	71	18
Cc1ccc(-c2nn(-c3ccccc3)cc2CN(Cc2ccccc2)C(=O)c2ccco2)o1	0	0	0	38	36	0	0	21	0	0
O=c1ccc2ccccc2c2ccccc12	-	-	-	87	43	-	97	104	41	0
CC(C)[C@H](NC(=O)c1cccc(S(=O)(=O)N2CCOCC2)c1)C(=O)OCC(=O)Nc1cccc(Br)c1	0	-	0	0	0	-	-	-	-	-
Cc1nn(-c2ccccc2)c2c1C(c1ccc([N+](=O)[O-])cc1)N1C(=N2)C(=O)Nc2ccccc21 (centres undefined)	0	0	0	0	0	0	-	-	-	-
Cc1ccc(S(=O)(=O)Nc2ccccc2C=NNC(=O)c2ccncc2)cc1	-	-	0	0	0	-	-	-	-	-
CCN(CC)CCN1C(=O)/C(=C\c2ccc(Cl)c([N+](=O)[O-])c2)SC1=Nc1ccc(OC)cc1	0	0	0	39	72	-	27	14	54	0
COCCNc1nc(-c2ccccc2CO)c2sc(-c3ccccc3)cc2n1	-	-	-	0	0	-	-	-	-	-
C=CS(=O)(=O)c1ccc(Oc2ccc(S(=O)(=O)C=C)cc2)cc1	42	66	0	86	36	0	100	102	51	17
COc1cc(/C=C/[N+](=O)[O-])ccc1OC(=O)/C=C/c1ccc(F)cc1	0	0	0	30	38	-	49	73	56	0
CC(C)COC(=O)N1CCCCC1c1cc(C(=O)NC(C)C)no1 (centres undefined)	-	-	-	0	0	-	-	-	-	-
CN1CCN(C(=O)c2cc3c(c(-c4cccc(-c5cc6ccccc6o5)c4)n2)[C@@H](CCO)N(S(=O)C(C)(C)C)C3)CC1 (some centres undefined)	-	-	-	0	0	-	-	-	-	-
COc1ccc(-n2sc3ccc(F)cc3c2=O)cc1	0	0	0	86	40	-	93	120	40	0
COc1ccc(CCN(C(=S)Nc2ccccc2)C2CC(=O)N(c3ccccc3)C2=O)cc1 (centres undefined)	0	0	0	0	0	0	-	-	-	-
C=C1C(=O)[C@]23C[C@H]1CCC2[C@@]1(C)C(C[C@@H]3O)[C@](C)(C(=O)OC)CC[C@@H]1O (some centres undefined)	-	-	-	39	77	-	67	108	67	0
O=C1/C(=C\c2ccc(Cl)c(Cl)c2)CN(C(=O)CCN2CCOCC2)C/C1=C/c1ccc(Cl)c(Cl)c1	52	-	0	99	39	-	103	108	76	0
c1ccc(Cn2c(Cn3c(-c4cnccn4)nc4ccccc43)nc3ccccc32)cc1	-	-	-	0	0	-	-	-	-	-
SMILES	Beta2AR agonist	NTR1 ag	TLR9-MyD88 block	ABHD5-PLIN5 inh	NOD2 RIPK2 PPI	TLR4-MyD88 BLA	ABHD5-PLIN5 conf	HNF4 counter	NOD2-RIPK2 conf	NOD2 BLA counter
O=C1/C(=C\c2ccccc2)CN(C(=O)CCN2CCCCC2)C/C1=C/c1ccccc1	0	-	0	98	36	-	103	108	55	0
CCOc1cc(/C=C2\COc3ccccc3C2=O)cc(Br)c1OCC(=O)N(C)C	55	0	0	77	26	-	86	94	28	0
NC(=O)CC(NC(=O)c1ccc(Br)cc1)c1ccc(N2CCN(c3ccccc3)CC2)c([N+](=O)[O-])c1 (centres undefined)	0	0	0	0	0	-	-	-	-	-
COCCN1C(=O)CCC1(C)c1nnnn1-c1ccc2ccccc2c1 (centres undefined)	-	-	-	0	0	-	-	-	-	-
CC[C@@H]1Cc2[nH]c(=O)[nH]c(=O)c2[C@H](c2ccc(Cl)cc2)O1	-	-	-	0	0	-	-	-	-	-
COc1ccc(-n2sc3ccccc3c2=O)cc1	-	-	0	76	26	-	81	120	44	0
CC(C#N)(CCc1ccccn1)CCc1ccccn1	0	-	0	0	0	-	-	-	-	-
C=CC(=O)N1C/C(=C/c2ccc(F)cc2)C(=O)/C(=C\c2ccc(F)cc2)C1	48	-	0	100	54	-	102	105	64	0
Cc1cccc(CS(=O)(=O)c2ncc(Cl)c(C(=O)NCc3ccc4c(c3)OCO4)n2)c1	0	0	0	49	39	-	87	105	42	0
O=C(CCCc1c[nH]c2ccccc12)NCc1ccccc1F	0	0	0	0	0	-	-	-	-	-
O=C(NCc1cccnc1)/C(=C\c1ccc(-c2cccc(Cl)c2)o1)S(=O)(=O)c1ccccc1	0	-	0	82	35	0	97	88	48	0
CC1(C)CC(Cc2ccc(C(=O)c3ccccc3)cc2)N(C(=O)OC(C)(C)C)N1 (centres undefined)	-	-	0	0	0	-	-	-	-	-
CC(=O)OC1CCC2(C)C(CCC3C4CC=C(C(C)=O)C4(C)OC(=O)CC32)C1 (centres undefined)	-	-	0	61	39	-	88	93	39	0
O=C(/C=C1\C(=O)Nc2ccccc21)/C=C1\C(=O)Nc2ccccc21	0	-	0	63	25	-	102	105	74	16
Cc1ccc2nc(N(CCN(C)C)C(=O)/C=C/c3cccs3)sc2c1	0	0	0	35	22	0	0	0	32	25
N#Cc1ccccc1Cn1cc(/C=C/[N+](=O)[O-])c2ccccc21	95	0	0	69	42	0	100	96	70	0
CCN(CC)CCC(=O)N1C/C(=C/c2ccccc2)C(=O)/C(=C\c2ccccc2)C1	0	-	0	97	24	-	102	103	47	0
